The supplement of paper PMC10981050
Several values for one entry are separate records, joined by “and”; a condition that tells them apart may be missing. Equal entries are not always repeated. Structures can show the parent of a compound that is named as a salt.

Assays:
Assay in all cases: cell viability relative to vehicle control; higher = less cytotoxic
Conditions in all cases: 10 µM
K562 = test system: K562
In short: (§1)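 Four leukaemia lines, as CRISPR-edited mutant clones and isogenic wild-type clones, were tested against Selleck bioactive, kinase and epigenetic probe libraries after removal of identity-inconsistent compounds. Cells were exposed to a single 10 µM dose for 48 h, and CellTiter-Glo luminescence was then read. Viability was calculated relative to the on-plate vehicle control.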

MARIMO = test system: MARIMO
In short: as §1

MOLM14 = test system: MOLM14
In short: as §1

OCI-AML2 = test system: OCI-AML2
In short: as §1

SMILES | cell viability (K562; SRSF2 genotype: SRSF2 P95H/wt) | cell viability (K562; SRSF2 genotype: SRSF2 wt/wt) [%] | cell viability (MARIMO; SRSF2 genotype: SRSF2 P95H/wt) [%] | cell viability (MARIMO; SRSF2 genotype: SRSF2 wt/wt) [%] | cell viability (MOLM14; SRSF2 genotype: SRSF2 P95H/wt) [%] | cell viability (MOLM14; SRSF2 genotype: SRSF2 wt/wt) [%] | cell viability (OCI-AML2; SRSF2 genotype: P95H/wt) [%] | cell viability (OCI-AML2; SRSF2 genotype: wt/wt) [%]
O=C(O)C1=CO[C@@H](O[C@@H]2O[C@H](CO)[C@@H](O)[C@H](O)[C@H]2O)[C@H]2[C@@H]1C=C[C@]2(O)CO [Monotropein] | 110% and 104% | 107 | 101 | 106 | 104 | 104 | 90.7 | 103
Oc1cc(CNC(=S)/C=C/c2cc(O)c(O)c(Br)c2)cc(O)c1O | 20.1% and 32.5% | 23.6 | 16.6 | 23.2 | 14.3 | 5.87 | 28.1 | 26.9
Cc1cccc2c3c(ccc12)C1=C(C(=O)C3=O)[C@@H](C)CO1 [Dihydrotanshinone I] | 3.54% and 3.11% | 2.64 | 7.76 | 7.12 | 0.56 | 0.4 | 0.43 | 2.86
COCCNC(=O)Nc1ccc2nc(-c3cccs3)c(-c3cccs3)nc2c1 [ACSS2 inhibitor] | 82.9% and 79.4% | 84.3 | 85.1 | 97.7 | 89.1 | 94.8 | 91.5 | 95.1
COc1cc2c(cc1Cc1cccc(Cl)c1F)c(=O)c(C(=O)O)cn2[C@H](CO)C(C)C [Elvitegravir (GS-9137)] | 52% and 50.4% | 45.1 | 40.2 | 39.1 | 57.3 | 35 | 12.9 | 15.9
CCCCCCCCCCC[C@@H](C[C@@H]1OC(=O)[C@H]1CCCCCC)OC(=O)[C@H](CC(C)C)NC=O [Orlistat (Alli, Xenical)] | 75.8% and 85.2% | 76.8 | 41.8 | 64.9 | 75.3 | 73.4 | 49.6 | 86.8
COC(=O)N1CCN(Cc2cccc(NC(=O)Nc3ccc(C)nc3)c2F)CC1 | 89.4% and 89.7% | 96.5 | 91.9 | 94.2 | 100 | 99.9 | 88.4 | 87.2
NC(=O)c1ccc(I)c([N+](=O)[O-])c1 [Iniparib (BSI-201)] | 101% and 102% | 113 | 97.6 | 81.1 | 98.6 | 100 | 127 | 114
CC(C(=O)O)c1ccc2c(c1)Cc1cccnc1O2 (configuration not stated) [Pranoprofen] | 105% and 106% | 110 | 110 | 107 | 102 | 105 | 112 | 106
CCC(=O)O[C@]1(C(=O)SCF)[C@H](C)C[C@H]2[C@@H]3C[C@H](F)C4=CC(=O)C=C[C@]4(C)[C@@]3(F)[C@@H](O)C[C@@]21C [Fluticasone propionate (Flonase, Veramyst)] | 92.7% and 86.5% | 88 | 87.8 | 99 | 85.3 | 83.2 | 86.7 | 108
Nc1nc2c(ncn2[C@@H]2O[C@H](CO)[C@@H](O)[C@H]2O)c(=O)[nH]1 [Guanosine] | 87.3% and 93.1% | 93.2 | 88.2 | 103 | 92.5 | 99.8 | 103 | 97.5
CN1C(=O)[C@@H](NC(=O)c2n[nH]c(Cc3ccccc3)n2)COc2ccccc21 | 97.3% and 106% | 103 | 103 | 105 | 103 | 106 | 106 | 106
COc1ccnc(C[S+]([O-])c2nc3cc(OC(F)F)ccc3[nH]2)c1OC (configuration not stated) [Pantoprazole sodium] | 98.7% and 96.7% | 95.9 | 97 | 101 | 96.5 | 97.3 | 95.7 | 104
CC(C)[C@H](CO)Nc1nc(Nc2cccc(Cl)c2)c2ncn(C(C)C)c2n1 [Purvalanol A] | 82.5% and 94.9% | 85.1 | 72 | 83 | 41.2 | 33.9 | 47.6 | 54.3
COc1cccc(-c2cc(F)ccc2C2Cc3nc(N)nc(C)c3C(=O)N2)n1 (configuration not stated) | 21.2% and 27.1% | 24 | 29.6 | 24.7 | 1.82 | 3 | 15.3 | 19.9
CN1CC(O)c2cc(N=NC(N)=O)c(O)cc21 (configuration not stated) [Carbazochrome] | 98.5% and 95.6% | 89.4 | 99.4 | 94.8 | 95.7 | 101 | 98.8 | 95.4
Nc1ccc(S(=O)(=O)Nc2cncc(Cl)n2)cc1 [Sulfalozine sodium] | 101% and 97.3% | 104 | 103 | 111 | 92.7 | 102 | 107 | 88.8
O=P(O)(O)C(O)(Cc1cccnc1)P(=O)(O)O [Risedronate sodium] | 95.3% and 102% | 91.4 | 88.9 | 102 | 91.8 | 101 | 93.7 | 98.3
Cc1c(NC(=O)c2ccc(C(C)(C)C)cc2)cccc1-c1cn(C)c(=O)c(Nc2ccc(C(=O)N3CCOCC3)cc2)n1 | 94% and 92.1% | 90.8 | 91.5 | 97.4 | 96.1 | 93.4 | 82 | 87.4
Cc1[nH]c2ccccc2c1CCNC(=O)c1cccs1 | 92% and 93.8% | 100 | 90 | 97.2 | 106 | 99.4 | 94.5 | 97.4

SMILES | cell viability (K562; SRSF2 genotype: SRSF2 P95H/wt) | cell viability (K562; SRSF2 genotype: SRSF2 wt/wt) [%] | cell viability (MARIMO; SRSF2 genotype: SRSF2 P95H/wt) [%] | cell viability (MARIMO; SRSF2 genotype: SRSF2 wt/wt) [%] | cell viability (MOLM14; SRSF2 genotype: SRSF2 P95H/wt) [%] | cell viability (MOLM14; SRSF2 genotype: SRSF2 wt/wt) [%] | cell viability (OCI-AML2; SRSF2 genotype: P95H/wt) [%] | cell viability (OCI-AML2; SRSF2 genotype: wt/wt) [%]
CSCC[C@H](NC(=O)[C@H](CC(C)C)NC(=O)[C@H](Cc1c[nH]c2ccccc12)NC(=O)[C@H](CCC(N)=O)NC(=O)[C@@H](NC(=O)[C@H](Cc1ccccc1)NC(=O)[C@H](CC(=O)O)NC(=O)[C@H](CCC(N)=O)NC(=O)[C@H](C)NC(=O)[C@H](CCCNC(=N)N)NC(=O)[C@H](CCCNC(=N)N)NC(=O)[C@H](CO)NC(=O)[C@H](CC(=O)O)NC(=O)[C@H](CC(C)C)NC(=O)[C@H](Cc1ccc(O)cc1)NC(=O)[C@H](CCCCN)NC(=O)[C@H](CO)NC(=O)[C@H](Cc1ccc(O)cc1)NC(=O)[C@H](CC(=O)O)NC(=O)[C@H](CO)NC(=O)[C@@H](NC(=O)[C@H](Cc1ccccc1)NC(=O)[C@@H](NC(=O)CNC(=O)[C@H](CCC(N)=O)NC(=O)[C@H](CO)NC(=O)[C@@H](N)Cc1cnc[nH]1)[C@@H](C)O)[C@@H](C)O)C(C)C)C(=O)N[C@@H](CC(N)=O)C(=O)N[C@H](C(=O)O)[C@@H](C)O [Glucagon HCl] | 113% and 109% | 113 | 107 | 104 | 102 | 108 | 103 | 109
COc1ccc(-c2oc3cc(O)cc(O)c3c(=O)c2O)cc1 [kaempferide] | 108% and 104% | 103 | 105 | 119 | 74.6 | 98.2 | 80.7 | 82.7
C[C@@H](Nc1nc(N[C@H](C)C(F)(F)F)nc(-c2cccc(Cl)n2)n1)C(F)(F)F [Vorasidenib (AG-881)] | 91.3% and 90.9% | 84.7 | 88.3 | 105 | 89 | 85.3 | 104 | 98.3
CC(C)NC[C@H](O)COc1ccc(CCOCC2CC2)cc1 [Levobetaxolol HCl] | 91.7% and 81.4% | 83 | 83 | 90.6 | 89.1 | 91.8 | 79.4 | 98.4
CC(=O)OC(CC(C)C1=C2CC(O)C3C4(C)CCC(=O)C(C)(C)C4CCC3(C)C2(C)CC1)C1OC1(C)C (configuration not stated) [Alisol B Acetate] | 81.3% and 84.2% | 87.8 | 68.4 | 55.6 | 72.8 | 87.8 | 64.1 | 68.6
OC[C@@H](O)[C@@H](O)[C@H](O)[C@@H](O)CO [Sorbitol (Glucitol)] | 101% and 105% | 102 | 103 | 102 | 97.3 | 104 | 101 | 100
FC(F)(F)c1ccc(/C=C/c2nc(COc3ccc(CCCCn4ccnn4)cc3)co2)cc1 [Mubritinib (TAK 165)] | 68.1% and 58.5% | 56.7 | 67.2 | 61.8 | 70.1 | 55.5 | 49.2 | 47
CC(C)(CO)c1cc2cc(NC(=O)C3(c4ccc5c(c4)OC(F)(F)O5)CC3)c(F)cc2n1C[C@@H](O)CO | 95.8% and 95.3% | 87.5 | 92.7 | 109 | 91.5 | 91.7 | 95.7 | 96
CN(C)CCC=C1c2ccccc2CCc2ccccc21 [Amitriptyline HCl] | 83.3% and 90.4% | 88.2 | 77.1 | 83 | 79 | 89.7 | 80.7 | 89.2
CCC(C(=O)O)c1ccc(N2Cc3ccccc3C2=O)cc1 (configuration not stated) [Indobufen] | 92.1% and 90.3% | 102 | 91.3 | 100 | 96.6 | 101 | 92.2 | 98.3
Cc1cc(C(=O)Nc2nc3cccc(Cl)c3n2[C@@H]2CCCCN(C(=O)/C=C/CN(C)C)C2)ccn1 [Nazartinib (EGF816, NVS-816)] | 74.5% and 75.6% | 69.3 | 27.6 | 35.6 | 53 | 48.9 | 44.4 | 56.7
CCOCC(O)COc1ccc(NC(=O)CC[S+](C)C)cc1 (configuration not stated) [Suplatast tosylate] | 100% | 103 | 97.7 | 109 | 105 | 105 | 97.7 | 110
Nc1cc(C(Cl)=C(Cl)Cl)c(S(N)(=O)=O)cc1S(N)(=O)=O [Clorsulon] | 92.3% and 94.2% | 99.7 | 103 | 107 | 104 | 99.8 | 99.9 | 112
CC1=C(CC[C@@H](C)CO[C@@H]2O[C@H](CO)[C@@H](O)[C@H](O)[C@H]2O)O[C@H]2C[C@H]3[C@@H]4CC=C5C[C@@H](O[C@@H]6O[C@H](CO)[C@@H](O[C@@H]7O[C@@H](C)[C@H](O)[C@@H](O)[C@H]7O)[C@H](O)[C@H]6O[C@@H]6O[C@@H](C)[C@H](O)[C@@H](O)[C@H]6O)CC[C@]5(C)[C@H]4CC[C@]3(C)[C@@H]12 [Pseudoprotodioscin] | 107% and 104% | 110 | 99.3 | 104 | 96.2 | 101 | 110 | 105
CC(=O)O[C@]1(C(C)=O)CC[C@H]2[C@@H]3CCC4=CC(=O)CCC4=C3[C@@H](c3ccc(N(C)C)cc3)C[C@@]21C [Ulipristal acetate] | 91% and 94.2% | 86.7 | 81.7 | 95.2 | 82.3 | 93.6 | 84.6 | 89.5
CS(=O)(=O)c1cccc(CNc2nc(Nc3ccc4c(c3)CCC(=O)N4)ncc2C(F)(F)F)c1 | 77% and 90.4% | 98.3 | 49.7 | 48.8 | 8.16 | 5.1 | 9.56 | 16.9
CC(C)c1noc(N2CCC(COc3ccc(-c4ccc(S(C)(=O)=O)cc4)nc3)CC2)n1 | 59.8% and 77.2% | 70.5 | 70 | 34.1 | 90.4 | 95.7 | 28.4 | 36.8
Nc1ccc(S(=O)(=O)Nc2ncccn2)cc1 [Sodium sulfadiazine] | 98.3% and 99.1% | 102 | 106 | 97.4 | 98.1 | 102 | 109 | 96.8
CC(C)(C)OC(=O)Nc1ccc(-c2cc(C(=O)NCCCCCCC(=O)NO)no2)cc1 | 1.43% and 12.4% | 5.74 | 9.27 | 11.5 | 0.79 | 0.64 | 1.39 | 2.31
